Source: article PMC8222333, “AsCas12a ultra nuclease facilitates the rapid generation of therapeutic cell medicines”
Numbering of substitutions follows the chain as printed.

B1: CAGG (dsDNA)
DNA 1: GCTATCTAGTGCTCAGTACGCACTGCAGGAGGAAACTTCTGGCAGGACCAGGTCATGAGATCGGAAGAGCACACGTCTGAACTCCAGTCA
DNA 2: TGACTGGAGTTCAGACGTGTGCTCTTCCGATCTCATGACCTGGTCCTGCCAGAAGTTTCCTCCTGCAGTGCGTACTGAGCACTAGATAGC
RNA: AAUUUCUACUCUUGUAGAUAGGAAACUUCUGGCAGGACC
B2: CGAG (dsDNA)
DNA 1: B1 DNA 1 with A27G, G28A
DNA 2: B1 DNA 2 with C63T, T64C
RNA: B1 RNA
B3: CAGT (dsDNA)
DNA 1: B1 DNA 1 with G29T
DNA 2: B1 DNA 2 with C62A
RNA: B1 RNA
B4: CATT (dsDNA)
DNA 1: B1 DNA 1 with G28T, G29T
DNA 2: B1 DNA 2 with C62A, C63A
RNA: B1 RNA
B5: CGAC (dsDNA)
DNA 1: B1 DNA 1 with A27G, G28A, G29C
DNA 2: B1 DNA 2 with C62G, C63T, T64C
RNA: B1 RNA
B6: CGAA (dsDNA)
DNA 1: B1 DNA 1 with A27G, G28A, G29A
DNA 2: B1 DNA 2 with C62T, C63T, T64C
RNA: B1 RNA
B7: CCAT (dsDNA)
DNA 1: B1 DNA 1 with A27C, G28A, G29T
DNA 2: B1 DNA 2 with C62A, C63T, T64G
RNA: B1 RNA
B8: CCCT (dsDNA)
DNA 1: B1 DNA 1 with A27C, G28C, G29T
DNA 2: B1 DNA 2 with C62A, C63G, T64G
RNA: B1 RNA
B9: CCGC (dsDNA)
DNA 1: B1 DNA 1 with A27C, G29C
DNA 2: B1 DNA 2 with C62G, T64G
RNA: B1 RNA
B10: CCAA (dsDNA)
DNA 1: B1 DNA 1 with A27C, G28A, G29A
DNA 2: B1 DNA 2 with C62T, C63T, T64G
RNA: B1 RNA
B11: CCGA (dsDNA)
DNA 1: B1 DNA 1 with A27C, G29A
DNA 2: B1 DNA 2 with C62T, T64G
RNA: B1 RNA
B12: CCAC (dsDNA)
DNA 1: B1 DNA 1 with A27C, G28A, G29C
DNA 2: B1 DNA 2 with C62G, C63T, T64G
RNA: B1 RNA
B13: CGCA (dsDNA)
DNA 1: B1 DNA 1 with A27G, G28C, G29A
DNA 2: B1 DNA 2 with C62T, C63G, T64C
RNA: B1 RNA
B14: CCAG (dsDNA)
DNA 1: B1 DNA 1 with A27C, G28A
DNA 2: B1 DNA 2 with C63T, T64G
RNA: B1 RNA
B15: CCGT (dsDNA)
DNA 1: B1 DNA 1 with A27C, G29T
DNA 2: B1 DNA 2 with C62A, T64G
RNA: B1 RNA
B16: CGAT (dsDNA)
DNA 1: B1 DNA 1 with A27G, G28A, G29T
DNA 2: B1 DNA 2 with C62A, C63T, T64C
RNA: B1 RNA
B17: CGCC (dsDNA)
DNA 1: B1 DNA 1 with A27G, G28C, G29C
DNA 2: B1 DNA 2 with C62G, C63G, T64C
RNA: B1 RNA

molecular target: dAsCas12a S542R (Acidaminococcus sp., UniProt U2UMQ6 1-1307, S542R;D908A;E993A;D1235A); test: Spec-seq (native PAGE EMSA with sequencing of bound and unbound); 25 mM Tris-HCl pH 7.4, 150 mM KCl, 5 mM MgCl2, 10% glycerol, 1 mM DTT, 40 ng/uL salmon sperm DNA; 400 nM Cas12a, 480 nM crRNA, 50 nM library, 37 C 1 h; native PAGE at room temperature; high values mean tight binding; settings: protein: recombinant
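Further: relative affinity from the bound to unbound sequence frequency ratio in Spec-seq.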

Row | Binder | binding signal [lnKA]
1 | B1 | -8.98
2 | B2 | -8.83
3 | B3 | -8.61
4 | B4 | -8.56
5 | B5 | -8.8
6 | B6 | -8.66
7 | B7 | -8.87
8 | B8 | -7.57
9 | B9 | -8.39
10 | B10 | -8.66
11 | B11 | -8.62
12 | B12 | -8.4
13 | B13 | -8.48
14 | B14 | -8.95
15 | B15 | -8.47
16 | B16 | -8.8
17 | B17 | -8.54

molecular target: d-enCas12a (Acidaminococcus sp., UniProt U2UMQ6 1-1307, E174R;S542R;K548R;D908A;E993A;D1235A); test: as above; settings: protein: recombinant

Row | Binder | binding signal [lnKA]
18 | B1 | -5.82
19 | B2 | -5.83
20 | B3 | -5.67
21 | B4 | -5.39
22 | B5 | -5.58
23 | B6 | -5.81
24 | B7 | -5.81
25 | B8 | -5.17
26 | B9 | -5.85
27 | B10 | -5.83
28 | B11 | -5.74
29 | B12 | -5.65
30 | B13 | -2.19
31 | B14 | -5.72
32 | B15 | -5.88
33 | B16 | -5.8
34 | B17 | -1.48

molecular target: d-enCas12a-Ultra (Acidaminococcus sp., UniProt U2UMQ6 1-1307, E174R;S542R;K548R;M537R;F870L;D908A;E993A;D1235A); test: as above; settings: protein: recombinant

Row | Binder | binding signal [lnKA]
35 | B1 | -3.56
36 | B2 | -3.31
37 | B3 | -3.37
38 | B4 | -2.95
39 | B5 | -2.94
40 | B6 | -3.32
41 | B7 | -3.45
42 | B8 | -1.7
43 | B9 | -3.33
44 | B10 | -3.39
45 | B11 | -3.44
46 | B12 | -3.37
47 | B13 | -0.537
48 | B14 | -3.45
49 | B15 | -3.38
50 | B16 | -3.4
51 | B17 | -0.384
